Bioassay records: PubChem, several laboratories
PKA-R1A act: activators of PKA-R1A holoenzyme, primary screen, biochemical, fluorescence polarization, Cy5-IP20, bovine R1A, mouse PKAc | activation, % at 11.4 µM | actives 0.083% (n = 340,000) | cAMP-dependent protein kinase type I-alpha regulatory subunit (Bos taurus) + … | PKA-R1A dissociation; scaled: DMSO 0%, 113 µM cGMP 100% | AID 504707, 2011;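 active = percent activation above the mean of all tested compounds plus 3 SD, cut at about 19% in these data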;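 note: higher means more PKAc released from R1A so a rise in polarization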
PKA-R2B activ: activators of PKA-R2B holoenzyme, primary screen, biochemical, fluorescence polarization, Cy5-IP20, human; cAMP-dependent protein kinase catalytic subunit beta (Homo sapiens) + cAMP-dependent …; actives 0.079% (n = 340,000); AID 504700, 2011; activation, % at 11.4 µM; PKA-R2B holoenzyme dissociation; R2B truncated from residue 108, S112A mutant; 0% DMSO only, 100% 113 µM cGMP;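 active = activation above a cutoff set at the mean over all compounds plus 3 SD, cut at about 18% in these data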;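 note: higher means more holoenzyme dissociation and a rise in polarization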
Rpn11 block: Rpn11 (PSMD14) deubiquitinase inhibitors, primary screen, biochemical, fluorescence polarization, uHTS. 26S proteasome non-ATPase regulatory subunit 14 (Homo sapiens), O00487. human 26S proteasome, Ub4-pepOG fluorescence polarization; 20S core pre-blocked with epoxomicin. calls only at 20 µM. actives 0.59% (n = 360,000);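 active = inhibition at 20 µM, scaled to each plate's controls, above about 33%, limit read from the data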
Neddyl block: inhibitors of cullin neddylation, primary screen, biochemical, TR-FRET, uHTS, NAE and Ubc12; NEDD8-conjugating enzyme Ubc12 (Homo sapiens) + NEDD8-activating enzyme E1 regulatory …; inhibition, % at 25 µM; actives 0.58% (n = 360,000); in the data active = inhibition above about 36%
Rpn11 confirm: Rpn11 (PSMD14) deubiquitinase inhibitors, confirmation, biochemical, fluorescence polarization, single concentration | shares compounds with Rpn11 block | purified human 26S proteasome, Ub4-pepOG fluorescence polarization; proteasome pretreated with epoxomicin | inhibition, % at 20 µM | actives 29% (n = 1,900)
MMP-2 counter: MMP-2 enzyme inhibition, confirmation, counter-screen for RPN11 inhibitor project, biochemical, fluorescence, single concentration | shares compounds with Rpn11 block | inhibition, % at 20 µM | recombinant MMP-2, FRET peptide cleavage fluorescence | actives 4% (n = 1,900);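 note: human MMP-2 activated beforehand with APMA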
Target sequence (P08253 whole entry, looked up): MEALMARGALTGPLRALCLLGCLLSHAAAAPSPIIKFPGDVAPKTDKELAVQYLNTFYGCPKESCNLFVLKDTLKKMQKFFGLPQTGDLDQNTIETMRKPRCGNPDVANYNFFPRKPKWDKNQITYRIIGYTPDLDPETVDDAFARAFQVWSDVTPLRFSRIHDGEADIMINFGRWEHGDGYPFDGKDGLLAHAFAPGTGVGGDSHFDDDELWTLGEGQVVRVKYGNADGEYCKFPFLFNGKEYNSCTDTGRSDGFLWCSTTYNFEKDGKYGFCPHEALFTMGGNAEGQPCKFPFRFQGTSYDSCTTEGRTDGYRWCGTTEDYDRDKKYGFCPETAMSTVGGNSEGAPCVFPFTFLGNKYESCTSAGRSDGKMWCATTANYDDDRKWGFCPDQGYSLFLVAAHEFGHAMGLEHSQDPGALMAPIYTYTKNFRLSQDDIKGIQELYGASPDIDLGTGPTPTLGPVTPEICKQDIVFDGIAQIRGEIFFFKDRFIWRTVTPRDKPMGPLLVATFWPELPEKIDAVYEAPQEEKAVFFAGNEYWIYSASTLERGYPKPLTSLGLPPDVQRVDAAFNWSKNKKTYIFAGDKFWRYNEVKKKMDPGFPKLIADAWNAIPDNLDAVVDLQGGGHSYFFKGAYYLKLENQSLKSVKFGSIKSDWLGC
Thrombin FP: bovine thrombin protease inhibition, confirmation, counter-screen for Rpn11 inhibitor project, biochemical, fluorescence polarization, single concentration; shares compounds with Rpn11 block; bovine thrombin cleavage of Ub4-pepOG; inhibition, % at 20 µM; actives 13% (n = 1,900); AID 602333, 2012;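 active = mean inhibition at least 40% at 20 µM, or signal 3 deviations below plate average, so some actives read negative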;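 note: plate controls were thrombin with DMSO for no effect and buffer wells lacking thrombin for full effect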
Numbers without * were called inactive; i = inactive; . = no result given; + = active, no number. A selection: hits, their analogues and other compounds. The true share with any hit is near 1.3%. Cut-off read from the data, not from the text of the source, unless noted: active = inhibition above about 40%; inactive = the rest.

SMILES | PKA-R1A act | PKA-R2B activ | Rpn11 block | Neddyl block | Rpn11 confirm | MMP-2 counter | Thrombin FP
COc1ccc(NC(=S)N/N=C/c2cccn2Cc2ccc(F)cc2Cl)cc1 | -5.7 | 1.2 | i | -3.6 | . | . | .
COc1ccc(-c2cc(C(=O)Nc3ccc(Br)cc3)no2)cc1 | -9.3 | -2.9 | + | -2.3 | -27.1 | -43.2 | -19.5
CNC(=O)CC1C(=O)N(c2ccc(F)cc2)C(=S)N1NC(=O)c1ccc(Cl)cc1 (stereo not drawn) | -13.2 | -1.7 | i | -24.2 | . | . | .
CCC(c1nnnn1Cc1ccco1)N1CCC(C(N)=O)CC1 (stereo not drawn) | -1.4 | -10.2 | i | -0.9 | . | . | .
O=C(NCCN1CCCCCC1)c1ccc(CS(=O)(=O)c2ccc(Br)cc2)o1 | 6.4 | -0.9 | + | 1.1 | 31.7 | 14.4 | 13.1
O=C(Oc1ccc(Cl)c(Cl)c1)C1=CC=CN2CCS(=O)(=O)N=C12 | -2.5 | -5.3 | i | 37.9 | . | . | .
Cc1ccc(C(=O)O)cc1-c1ccc(/C=C2/NC(=O)N(c3ccccc3)C2=O)o1 | -2.3 | 3.7 | + | 47.4* | 74.9* | 18.5 | 30.7
COc1ccc(Cc2c(-c3ccc(C)cc3)nc3ccc(Cl)cn23)c(C)c1 | . | . | + | 6.5 | 51.6* | 23.6 | 37.1
O=C(O)C(Cc1ccccc1)N1C(=O)/C(=C/C=C/c2ccco2)SC1=S (stereo not drawn) | 3.1 | 3.7 | + | -0.5 | 178.3* | 36.4 | 53.5*
OCc1ccccc1-c1cnc2cccnn12 | . | . | i | . | . | . | .
Cn1c(=O)oc2cc(S(=O)(=O)N3CCN(c4ccc(F)cc4)CC3)ccc21 | 6.5 | 4.7 | + | -7.4 | 13.7 | 6.3 | -4.7
C#CCOCCOCCOCCNc1nc(N2CCN(C(=O)[C@H](Cc3cc4ccccc4[nH]3)n3cc([C@@H](N)CC(C)C)nn3)CC2)nc(N2CCN(C(=O)[C@H](Cc3cc4ccccc4[nH]3)n3cc([C@@H](N)CC(C)C)nn3)CC2)n1 | -1.9 | 4.6 | + | -11.5 | 33.1 | 1.4 | -4.7
CC(C)C(=O)Nc1ccc(NC(=O)c2cc3ccccc3o2)cc1 | 1.7 | -4.6 | + | 21.4 | -3.2 | -19.4 | -0.5
CCC(C)Sc1cc(-c2nc3cc(C)ccn3c2NC2CCCCC2)ccc1OC (stereo not drawn) | -8.1 | -29.1 | + | . | 8.5 | -29.4 | 0.4
O=C1NC(c2ccccc2)=C(c2ccc3ccccc3n2)C(c2ccc(F)cc2)N1 (stereo not drawn) | 6.6 | -9.4 | i | 38.0 | . | . | .
CC(=O)Nc1ccc(C(=O)CN2C(=O)CSC2=O)cc1 | 8.6 | 1.4 | i | 6.4 | . | . | .
Cc1ccc(C2OC(=O)C=C2c2ccccc2)cc1 (stereo not drawn) | 4.4 | -4.1 | i | -18.6 | . | . | .
CN(C(=O)Nc1ccc(C(C)(C)C)cc1)C1CCCCC1 | -12.3 | 1.7 | i | 0.7 | . | . | .
COc1cc(/C=C2\SC(=S)N(NC(=O)c3ccncc3)C2=O)ccc1O | -5.6 | -3.6 | + | -43.4 | 72.6* | 29.4 | 65.1*
CC(C)(C)S(=O)N1Cc2cc(C(=O)N[C@@H]3CCN(Cc4ccccc4)C3)nc(-c3cccc(-c4cc5ccccc5o4)c3)c2[C@@H]1CCO (stereo partly drawn) | . | . | + | 21.9 | 26.5 | 14.7 | -0.1
Nc1ccccc1Nc1cc(-c2ccccc2)[nH]n1 | 0.3 | -16.0 | + | 13.4 | 0.1 | 10.5 | 7.3
O=C1N/C(=C/c2ccc(N3CCCC3)cc2)C(=O)N1c1ccccc1 | -2.7 | -0.1 | + | -2.9 | 3.1 | -19.7 | -6.9
CN1C(=O)C(C)(C)c2cc(S(=O)(=O)N3CCCC(C(=O)NCc4ccccc4Cl)C3)ccc21 (stereo not drawn) | -6.8 | 2.0 | i | 5.8 | . | . | .
Cc1sc(NC(=O)C2C3C=CC(C3)C2C(=O)O)c(C(N)=O)c1-c1ccc(C(C)C)cc1 (stereo not drawn) | -13.7 | 7.6 | i | -37.3 | . | . | .
COc1cc(/C=C/C(=O)O)cc(S(=O)(=O)Nc2ccc(S(=O)(=O)N3CCCCC3)cc2)c1OC | 2.6 | 4.3 | i | 14.9 | . | . | .
SMILES | PKA-R1A act | PKA-R2B activ | Rpn11 block | Neddyl block | Rpn11 confirm | MMP-2 counter | Thrombin FP
CCOC(=O)Cc1csc(NC(=O)c2sc3nc4c(C)cc(C)cc4cc3c2N)n1 | -3.8 | -11.4 | + | 18.8 | 24.4 | -17.1 | -1.6
CCOc1ccc2nc(N3C(=O)/C(=C/c4ccc(Cl)cc4)NC3=S)sc2c1 | 1.6 | -7.4 | + | -62.8 | 31.4 | -5.5 | -0.1
CC(=NNC(N)=S)c1ccc2cc3c(cc2c1)OCO3 | 5.5 | -3.0 | i | 0.5 | . | . | .
O=c1[nH]c(-c2ccc3c(c2)OCO3)nc2c1sc(=S)n2-c1ccccc1 | -4.0 | -1.7 | + | -163.0 | 38.1 | -15.1 | 22.6
O=C(/C=C/c1ccco1)Nc1ccc(-c2nc3ccccc3[nH]2)cc1 | 11.8 | 15.0 | + | 31.5 | 5.0 | -1.9 | -34.6
COc1cc(/C=C2/SC(=Nc3ccc(O)cc3)NC2=O)ccc1O | -10.5 | -1.6 | + | -41.1 | 69.9* | -8.9 | 63.9*
O=C1NC(=O)C(c2ccccc2)(C2CCCC2)N1 (stereo not drawn) | -3.5 | 1.2 | i | 8.4 | . | . | .
COc1ccc(C(C(=O)NCC2CCCO2)N(C(=O)CNC(=O)c2ccco2)c2ccccc2)cc1OC (stereo not drawn) | 7.1 | 4.0 | i | 2.2 | . | . | .
CCOC(=O)c1ccc(N2C=C(C(=O)OC)C(c3ccc(OC)c(O)c3)C(C(=O)OC)=C2)cc1 | 4.5 | -3.6 | i | 11.1 | . | . | .
O=[N+]([O-])c1cccc(COc2ncnc3cc([N+](=O)[O-])ccc23)c1 | -2.1 | -9.3 | i | -33.4 | . | . | .
CC(C)(C)OC(=O)[C@H](Cc1ccccc1)NC(=O)c1ncn2c1c(=O)[nH]c1ccc(Br)cc12 | -4.2 | -2.4 | + | -316.8 | -5.3 | -32.9 | -14.5
CC(=O)c1sc(NC(=O)CCCOc2ccc(Cl)cc2)nc1C | -2.5 | -18.0 | + | -56.3 | 11.7 | 13.6 | -9.5
Cc1cc([N+](=O)[O-])cc(/C=N\NC(=O)C2COc3ccccc3O2)c1O (stereo not drawn) | -11.7 | -8.9 | i | -20.3 | . | . | .
O=C(O)CSc1cc(C(=O)c2cc(F)ccc2O)cn2c(=O)c3c(-c4ccccc4)csc3nc12 | -2.7 | 1.0 | + | -1.5 | 15.1 | 44.0* | 22.0
